# Screen size: about 5,700 compounds; about 85 (1%) were called active. This is one part of a sample in which actives are shown more often than they occur. No stated cut-off is given here; in the data, active means p53-positive nuclei above about 36% (passing the limit was not always enough); inactive means the rest.
# Key:
# [1] = nuclear p53 accumulation, HPV+ cells – imaging, p53-positive nuclei imaging, 24 h, 48 h (AID 1508601); conditions: 24/48 h
# [2] = target: Cellular tumor antigen p53 (Homo sapiens) (UniProt P04637); experiment: as above; conditions: 24/48 h, stronger effect = higher value
# Chain of Cellular tumor antigen p53 (Homo sapiens) (P04637 whole entry, looked up): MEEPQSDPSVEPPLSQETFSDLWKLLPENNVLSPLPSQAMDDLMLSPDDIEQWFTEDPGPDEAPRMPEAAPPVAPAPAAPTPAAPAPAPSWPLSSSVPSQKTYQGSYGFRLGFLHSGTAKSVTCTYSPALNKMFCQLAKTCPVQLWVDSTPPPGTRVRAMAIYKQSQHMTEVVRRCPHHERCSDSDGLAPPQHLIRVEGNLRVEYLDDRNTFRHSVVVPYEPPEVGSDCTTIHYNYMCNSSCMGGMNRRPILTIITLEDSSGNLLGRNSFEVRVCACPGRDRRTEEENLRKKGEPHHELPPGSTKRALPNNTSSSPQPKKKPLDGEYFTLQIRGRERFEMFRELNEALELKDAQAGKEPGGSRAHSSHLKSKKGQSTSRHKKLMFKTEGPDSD
# [3] = measured here: cell number at 24 h, Library stock concentration: 3.33 mM
# [4] = measured here: cell number at 24 h, Library stock concentration: 10 mM
# [5] = measured here: cell number at 48 h, Library stock concentration: 3.33 mM
# [6] = measured here: cell number at 48 h, Library stock concentration: 10 mM
# [7] = Library stock concentration: 3.33 mM
# [8] = Library stock concentration: 10 mM
# [9] = measured here: p53 positive nuclei at 24 h, Library stock concentration: 3.33 mM
# [10] = measured here: p53 positive nuclei at 24 h, Library stock concentration: 10 mM
# [11] = measured here: cell number at 24 h, concentration not given here
# [12] = measured here: cell number at 48 h, concentration not given here
# [13] = measured here: p53 positive nuclei at 24 h, concentration not given here
compound,measurement,setting,value
OC(c1cc(C(F)(F)F)nc2c(C(F)(F)F)cccc12)[C@H]1CCCCN1 (stereo partly specified),"nuclei count, normalised","[1]; measured here: cell number at 24 h, Library stock concentration: 500 nM",110%
same,"nuclei count, normalised","[1]; measured here: cell number at 24 h, Library stock concentration: 1.5 uM",109%
same,"nuclei count, normalised","[1]; measured here: cell number at 24 h, Library stock concentration: 4.6 uM",109%
same,"nuclei count, normalised","[1]; measured here: cell number at 24 h, Library stock concentration: 13.7 uM",101%
same,"nuclei count, normalised","[1]; measured here: cell number at 24 h, Library stock concentration: 41 uM",117%
same,"nuclei count, normalised","[1]; measured here: cell number at 24 h, Library stock concentration: 123 uM",109%
same,"nuclei count, normalised","[1]; measured here: cell number at 24 h, Library stock concentration: 370 uM",109%
same,"nuclei count, normalised","[1]; measured here: cell number at 24 h, Library stock concentration: 1.111 mM",110%
same,"nuclei count, normalised",[1]; [3],95.3%
same,"nuclei count, normalised","[1]; measured here: cell number at 24 h, Library stock concentration: 3.333 mM",112%
same,"nuclei count, normalised",[1]; [4],86.2%
same,"nuclei count, normalised","[1]; measured here: cell number at 48 h, Library stock concentration: 500 nM",105%
same,"nuclei count, normalised","[1]; measured here: cell number at 48 h, Library stock concentration: 1.5 uM",105%
same,"nuclei count, normalised","[1]; measured here: cell number at 48 h, Library stock concentration: 4.6 uM",112%
same,"nuclei count, normalised","[1]; measured here: cell number at 48 h, Library stock concentration: 13.7 uM",103%
same,"nuclei count, normalised","[1]; measured here: cell number at 48 h, Library stock concentration: 41 uM",120%
same,"nuclei count, normalised","[1]; measured here: cell number at 48 h, Library stock concentration: 123 uM",113%
same,"nuclei count, normalised","[1]; measured here: cell number at 48 h, Library stock concentration: 370 uM",110%
same,"nuclei count, normalised","[1]; measured here: cell number at 48 h, Library stock concentration: 1.111 mM",113%
same,"nuclei count, normalised",[1]; [5],94.9%
same,"nuclei count, normalised","[1]; measured here: cell number at 48 h, Library stock concentration: 3.333 mM",116%
same,"nuclei count, normalised",[1]; [6],99.6%
same,"p53-positive nuclei, normalised",[2]; Library stock concentration: 500 nM,-0.00517% (inactive)
same,"p53-positive nuclei, normalised",[2]; Library stock concentration: 1.5 uM,-0.125% (inactive)
same,"p53-positive nuclei, normalised",[2]; Library stock concentration: 4.6 uM,0.0484% (inactive)
same,"p53-positive nuclei, normalised",[2]; Library stock concentration: 13.7 uM,-0.00344% (inactive)
same,"p53-positive nuclei, normalised",[2]; Library stock concentration: 41 uM,-0.185% (inactive)
same,"p53-positive nuclei, normalised",[2]; Library stock concentration: 123 uM,-0.102% (inactive)
same,"p53-positive nuclei, normalised",[2]; Library stock concentration: 370 uM,-0.0936% (inactive)
same,"p53-positive nuclei, normalised",[2]; Library stock concentration: 1.111 mM,-0.065% (inactive)
same,"p53-positive nuclei, normalised",[2]; [7],4.69% (inactive)
same,"p53-positive nuclei, normalised",[2]; Library stock concentration: 3.333 mM,-0.144% (inactive)
same,"p53-positive nuclei, normalised",[2]; [8],1.04% (inactive)
same,"p53-positive nuclei, normalised","[2]; measured here: p53 positive nuclei at 24 h, Library stock concentration: 500 nM",0.0755%
same,"p53-positive nuclei, normalised","[2]; measured here: p53 positive nuclei at 24 h, Library stock concentration: 1.5 uM",-0.239%
same,"p53-positive nuclei, normalised","[2]; measured here: p53 positive nuclei at 24 h, Library stock concentration: 4.6 uM",-0.0294%
same,"p53-positive nuclei, normalised","[2]; measured here: p53 positive nuclei at 24 h, Library stock concentration: 13.7 uM",-0.185%
same,"p53-positive nuclei, normalised","[2]; measured here: p53 positive nuclei at 24 h, Library stock concentration: 41 uM",-0.239%
same,"p53-positive nuclei, normalised","[2]; measured here: p53 positive nuclei at 24 h, Library stock concentration: 123 uM",-0.134%
same,"p53-positive nuclei, normalised","[2]; measured here: p53 positive nuclei at 24 h, Library stock concentration: 370 uM",-0.187%
same,"p53-positive nuclei, normalised","[2]; measured here: p53 positive nuclei at 24 h, Library stock concentration: 1.111 mM",-0.0384%
same,"p53-positive nuclei, normalised",[2]; [9],2.85%
same,"p53-positive nuclei, normalised","[2]; measured here: p53 positive nuclei at 24 h, Library stock concentration: 3.333 mM",-0.036%
same,"p53-positive nuclei, normalised",[2]; [10],1.37%
COC(=O)C1C(O)CC[C@H]2CN3CCc4c([nH]c5ccccc45)[C@@H]3C[C@H]12 (stereo partly specified),"nuclei count, normalised",[1]; [3],104%
same,"nuclei count, normalised",[1]; [5],106%
same,"p53-positive nuclei, normalised",[2]; [7],-0.11% (inactive)
same,"p53-positive nuclei, normalised",[2]; [9],-0.356%
CCCCCCCCCCCCCCP(=O)(O)O,"nuclei count, normalised",[1]; [11],105%
same,"nuclei count, normalised",[1]; [12],107%
same,"p53-positive nuclei, normalised",[2]; concentration not given here,-0.0194% (inactive)
same,"p53-positive nuclei, normalised",[2]; [13],-0.0488%
COc1ccc(N(C(=O)Nc2c(C)cccc2C)c2cc(Nc3ccc(N4CCN(C)CC4)cc3OC)ncn2)c(OC)c1,"nuclei count, normalised","[1]; measured here: cell number at 24 h, Library stock concentration: 80 uM",104%
same,"nuclei count, normalised","[1]; measured here: cell number at 24 h, Library stock concentration: 400 uM",93.8%
same,"nuclei count, normalised","[1]; measured here: cell number at 24 h, Library stock concentration: 2 mM",82.3%
same,"nuclei count, normalised",[1]; [4],66%
same,"nuclei count, normalised","[1]; measured here: cell number at 48 h, Library stock concentration: 80 uM",104%
same,"nuclei count, normalised","[1]; measured here: cell number at 48 h, Library stock concentration: 400 uM",90.4%
same,"nuclei count, normalised","[1]; measured here: cell number at 48 h, Library stock concentration: 2 mM",64.8%
same,"nuclei count, normalised",[1]; [6],66.4%
same,"p53-positive nuclei, normalised",[2]; Library stock concentration: 80 uM,-0.0182% (inactive)
same,"p53-positive nuclei, normalised",[2]; Library stock concentration: 400 uM,-0.151% (inactive)
same,"p53-positive nuclei, normalised",[2]; Library stock concentration: 2 mM,-0.0629% (inactive)
same,"p53-positive nuclei, normalised",[2]; [8],0.104% (inactive)
same,"p53-positive nuclei, normalised","[2]; measured here: p53 positive nuclei at 24 h, Library stock concentration: 80 uM",-0.103%
same,"p53-positive nuclei, normalised","[2]; measured here: p53 positive nuclei at 24 h, Library stock concentration: 400 uM",-0.0385%
same,"p53-positive nuclei, normalised","[2]; measured here: p53 positive nuclei at 24 h, Library stock concentration: 2 mM",-0.0916%
same,"p53-positive nuclei, normalised",[2]; [10],-0.0741%
CN(C)Cc1c(C(=O)NCCOc2ccc(C(=O)NO)cc2)oc2ccccc12,"nuclei count, normalised",[1]; [3],40%
same,"nuclei count, normalised",[1]; [5],23.5%
same,"p53-positive nuclei, normalised",[2]; [7],74.6% (active)
same,"p53-positive nuclei, normalised",[2]; [9],61.4%
COc1cc(C(=O)NCc2ccc(OCCN(C)C)cc2)cc(OC)c1OC,"nuclei count, normalised",[1]; [11],106%
same,"nuclei count, normalised",[1]; [12],102%
same,"p53-positive nuclei, normalised",[2]; concentration not given here,-0.214% (inactive)
same,"p53-positive nuclei, normalised",[2]; [13],-0.0679%

# Source: PubChem BioAssay AID1508601 (ICCB-Longwood Screening Facility, Harvard Medical School, 2020)
